# Records with an inconclusive call do not appear. Active and inactive are the calls of the source. Unless noted, the call rests on the fitted dose curve.
# Tests used:
# [1] = molecular target: Bile acid receptor (Homo sapiens) (UniProt Q96RI1); assay: qHTS assay for small molecule agonists of farnesoid X receptor signaling (AID 588527); conditions: HEK293T FXR-UAS-bla, beta-lactamase ratio, 16 h; activation: stronger effect = higher value;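 further: series mostly up to about 77 µM; 0% = vehicle basal and 100% = reference agonist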
# Method in brief: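 Agonist-mode beta-lactamase reporter in GeneBLAzer FXR-UAS-bla HEK293T cells, titration up to 92 uM, 16 h exposure at 37 C, CCF4 fluorescence. Response scaled to DMSO (0%) and 100 uM chenodeoxycholic acid (100%), then Hill-fitted for EC50 and efficacy.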
# [2] = molecular target: Bile acid receptor (Homo sapiens) (UniProt Q96RI1); assay: qHTS assay for small molecule antagonists of farnesoid X receptor signaling (AID 588526); further: on the % scale 0 is the no-effect control and ±100 the full control effect
# Method in brief: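 Antagonist mode: titrated compounds tested against chenodeoxycholic acid stimulation (normalized to 50 uM CDCA and DMSO) in GeneBLAzer HEK293T cells for 16 h. Beta-lactamase read by CCF4 fluorescence; IC50 from Hill fits.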
# [3] = molecular target: Peroxisome proliferator-activated receptor delta (Homo sapiens) (UniProt Q03181); assay: qHTS assay for small molecule agonists of peroxisome proliferator-activated receptor delta signaling (AID 588534);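 further: 0% = DMSO basal wells and 100% = positive control agonist at 10 µM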
# Method in brief: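 Cells carrying a PPAR-delta beta-lactamase reporter were treated with compounds for 18 h at 37 °C in agonist mode. CCF4 fluorescence was read after 2 h; EC50 and efficacy from Hill fits.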
# [4] = qHTS assay for small molecule antagonists of peroxisome proliferator-activated receptor delta signaling (AID 588535; active means well fitted inhibition curve with a large enough effect in the signal ratio, with a control signal flat, not every such curve was filed as active; the % refers to the signal ratio;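 on max response: cells co-treated with a PPAR-delta agonist as stimulator during compound exposure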); conditions: HEK293T PPARd-UAS-bla, beta-lactamase FRET ratio, 18 h; 460 nm channel
# Method in brief: (§1)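 Antagonist-mode beta-lactamase reporter (GeneBLAzer PPAR-delta-UAS-bla) in HEK293T cells, 2% charcoal/dextran FBS, 4000 cells/well. Compound titrations, 18 h at 37 C; CCF4 ratio read, IC50 and efficacy from Hill fits.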
# [5] = molecular target: Peroxisome proliferator-activated receptor delta (Homo sapiens) (UniProt Q03181); assay: as above
# Method in brief: as §1
# [6] = molecular target: Peroxisome proliferator-activated receptor gamma (Homo sapiens) (UniProt P37231); assay: qHTS assay for small molecule agonists of peroxisome proliferator-activated receptor gamma signaling (AID 588536; active means well fitted curve in the direction sought with a large enough effect in the signal ratio, with a control signal flat, not every such curve was filed as active; the % refers to the signal ratio;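 further: 0% = DMSO basal wells and 100% = rosiglitazone at 2 µM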)
# Method in brief: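 Ratiometric blue/green fluorescence (405 nm excitation; 460 and 530 nm emission) from CCF4-loaded HEK293 reporter cells serves as signal. Exposure to test compounds lasts 16 h at 37 C in medium containing 1% charcoal/dextran-treated serum.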
# [7] = molecular target: Vitamin D3 receptor (Homo sapiens) (UniProt P11473); assay: qHTS assay for small molecule antagonists of vitamin D receptor signaling (AID 588541);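 further: receptor activated by calcitriol during compound treatment; series mostly up to about 77 µM; on the % scale 0 is the no-effect control and ±100 the full control effect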
# Method in brief: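 VDR-UAS-bla HEK293T cells in 2% charcoal-stripped FBS were stimulated with 1-alpha,25-dihydroxyvitamin D3 (3 nM final) plus compound for 16 h at 37 C. The beta-lactamase CCF4 readout was normalized to 50 nM agonist and DMSO, and Hill fits gave IC50.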
# [8] = molecular target: Vitamin D3 receptor (Homo sapiens) (UniProt P11473); assay: qHTS assay for small molecule agonists of vitamin D receptor signaling (AID 588543);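 further: 0% = DMSO basal and 100% = reference agonist control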
# Method in brief: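 β-lactamase reporter, VDR-UAS-bla HEK293T, agonist mode. Cells plated 5 h at 37 °C, compound titration 16 h at 37 °C, CCF4 dye 2 h RT, ratio 460/530 nm. Hill fit → EC50, efficacy vs 50 nM 1α,25-(OH)2D3.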
# [9] = qHTS assay for small molecule agonists of retinoid X receptor alpha signaling (AID 588544); conditions: HEK293T RXRa-UAS-bla, beta-lactamase reporter, 18 h; 530 nm emission;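 on activation: 0% = DMSO basal wells and 100% = reference agonist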
# [10] = molecular target: Retinoic acid receptor RXR-alpha (Homo sapiens) (UniProt P19793); assay: as above
# [11] = molecular target: Thyroid hormone receptor beta (Homo sapiens) (UniProt P10828); assay: qHTS assay for small molecule agonists of thyroid hormone receptor beta signaling (AID 588545)
# Method in brief: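 Agonist activity was read as beta-lactamase CCF4 fluorescence (405 ex, 460/530 em), scaled between DMSO (0%) and 10 nM T3 (100%), then Hill-fitted for EC50 and efficacy. HEK 293 TR-UAS-bla cells in 2% charcoal/dextran FBS medium were exposed 18 h at 37 C.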
# [12] = qHTS assay for small molecule antagonists of retinoid X receptor alpha signaling (AID 588546; active means well fitted inhibition curve with a large enough effect in the signal ratio, with a control signal flat, not every such curve was filed as active; the % refers to the signal ratio;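 further: cells stimulated with 9-cis-retinoic acid as agonist; on the % scale 0 is the no-effect control and ±100 the full control effect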); conditions: HEK293T RXRa-UAS-bla, beta-lactamase ratio, antagonist mode; measured here: W530 green channel, cytotoxicity proxy
# Method in brief: (§2)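 Beta-lactamase reporter inhibition, read as CCF4 fluorescence ratio (ex 405, em 460/530 nm) after 2 h at RT. HEK293T UAS-bla cells, 2500/well, were stimulated with 9-cis-RA at 500 or 100 nM final alongside test compound for 18 h at 37 C.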
# [13] = molecular target: Retinoic acid receptor RXR-alpha (Homo sapiens) (UniProt P19793); assay: as above; conditions: HEK293T RXRa-UAS-bla, beta-lactamase ratio, antagonist mode
# Method in brief: as §2
# [14] = molecular target: Thyroid hormone receptor beta (Homo sapiens) (UniProt P10828); assay: qHTS assay for small molecule antagonists of thyroid hormone receptor beta signaling (AID 588547; active means well fitted inhibition curve with a large enough effect in the signal ratio, with a control signal flat, not every such curve was filed as active; the % refers to the signal ratio;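 further: cells stimulated with 0.4 nM T3 agonist during compound exposure; series mostly up to about 77 µM; on the % scale 0 is the no-effect control and ±100 the full control effect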); conditions: TR-UAS-bla HEK293, beta-lactamase ratio, antagonist mode, 18 h
# Method in brief: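 TR-UAS-bla GripTite HEK293 cells in 2% charcoal/dextran FBS medium; compounds 0.59 nM to 92 uM with T3 at 0.4nM final, 18 h at 37 C. Beta-lactamase read by CCF4 fluorescence (460/530 nm); Hill fits gave IC50 and efficacy.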
# [15] = qHTS assay for small molecule activators of the p53 signaling pathway (AID 651743; active means well fitted activation curve with a large enough effect in the signal ratio, not every such curve was filed as active; the % refers to the signal ratio; further: series mostly up to about 92 µM; % of control where 0% means no effect); conditions: HCT-116 p53RE-bla, beta-lactamase FRET ratio, 16 h; activation: stronger effect = higher value
# Method in brief: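 p53RE-bla HCT-116 cells carrying a beta-lactamase reporter under p53 response elements were exposed to compounds for 16 hours at 37 C. Reporter activity read as fluorescence after 2 hours at room temperature with LiveBLAzer B/G FRET substrate.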
# [16] = qHTS assay for small molecule activators of the nuclear factor-kappa B (NF-kB) signaling pathway (AID 651749; active means well fitted activation curve with a large enough effect in the signal ratio; the % refers to the signal ratio; further: series mostly up to about 77 µM; % of control where 0% means no effect); conditions: NF-kB-bla ME-180 cells, beta-lactamase FRET ratio, 16 h; activation: stronger effect = higher value
# Method in brief: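 NF-kB-bla ME-180 cells carrying a beta-lactamase reporter under an NF-kB response element, 2,000 cells/well, exposed to compound for 16 hr at 37C; FRET-based beta-lactamase fluorescence read-out of pathway activation.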
# [17] = qHTS assay for environmental chemicals that activate the Aryl hydrocarbon Receptor (AhR) signaling pathway (AID 651777; active means well fitted curve in the direction sought with a large enough effect; an effect the other way counts as inactive or inconclusive; further: % of control where 0% means no effect; nearly all actives have a fitted effect of over 15% in size); conditions: 1A2-DRE human hepatoma cells, luciferase, 24 h; activation: stronger effect = higher value
# Method in brief: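 Luminescence (One-Glo, 30 min, room temperature) reports AhR-driven luciferase in stably transfected human hepatoma cells bearing DRE and CYP1A2 promoter. Cells (1,200/well) were treated with compound for 24 hr at 37 C in qHTS format.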
# [18] = molecular target: Peroxisome proliferator-activated receptor alpha (Homo sapiens) (UniProt Q07869); assay: qHTS assay for small molecule agonists of the peroxisome proliferator-activated receptor alpha (PPARalpha) signaling pathway (AID 651778; active means well fitted curve in the direction sought with a large enough effect; an effect the other way counts as inactive or inconclusive; further: % of control where 0% means no effect); conditions: PathHunter PPARalpha complementation, chemiluminescence, 6 h; max response: stronger effect = higher value
# Method in brief: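 Enzyme-fragment complementation assay in which ligand-bound PPARalpha translocates and forms an active enzyme that generates chemiluminescence. Cells were plated overnight, exposed to compound for 6 hr at 37 C, and then given detection reagent for 60 min at room temperature.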
# [19] = qHTS assay for small molecule agonists of the antioxidant response element (ARE) signaling pathway measured by Nrf2-dependant transcriptional activity - cell viability counter screen (AID 720653; active means well fitted curve in the direction sought with a large enough effect in the repeat runs; an effect the other way counts as inactive or inconclusive; further: on the % scale 0 is the no-effect control and ±100 the full control effect); conditions: ARE-bla HepG2 viability, CellTiter-Glo ATP luminescence, 16 h; max response: stronger effect = lower value
# Method in brief: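 ARE-bla HepG2 cells treated with compounds for 16 h at 37C; this counter screen measures viability as intracellular ATP by CellTiter-Glo luminescence after 30 min at room temperature.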
# [20] = qHTS assay for cell viability of HEK293 cells (AID 743288; active means well fitted curve in the direction sought with a large enough effect; an effect the other way counts as inactive or inconclusive; further: on the % scale 0 is the no-effect control and ±100 the full control effect; nearly all actives have a fitted effect of over 50% in size); conditions: ATP luminescence (CellTiter-Glo), 18 h; max response: stronger effect = lower value
# Method in brief: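 Environmental chemicals tested in qHTS format against parental HEK293 cells; 18 h treatment, 37 C; read-out ATP luminescence (CellTiter-Glo), 30 min RT development.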
# [21] = qHTS assay for cell viability of the p53RE-bla HCT-116 cell line (AID 743292; active means well fitted curve in the direction sought with a large enough effect; an effect the other way counts as inactive or inconclusive; further: on the % scale 0 is the no-effect control and ±100 the full control effect; nearly all actives have a fitted effect of over 55% in size)
# Method in brief: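 ATP-based luminescent viability (CellTiter-Glo, 30 min RT) after 16 h compound treatment at 37 C of p53RE-bla HCT-116 cells, seeded at 4,000 cells/well and rested 5 h before dosing.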
# [22] = molecular target: Nuclear receptor subfamily 1 group I member 2 (Rattus norvegicus) (UniProt Q9R1A7); assay: qHTS assay for small molecule activators of the rat pregnane X receptor (rPXR) signaling pathway (AID 651751; call rule not given here; further: 0% is about no effect); conditions: rPXR reporter cells, luciferase (One-Glo), 24 h
# Sequence of Nuclear receptor subfamily 1 group I member 2 (Rattus norvegicus) (Q9R1A7 whole entry, looked up): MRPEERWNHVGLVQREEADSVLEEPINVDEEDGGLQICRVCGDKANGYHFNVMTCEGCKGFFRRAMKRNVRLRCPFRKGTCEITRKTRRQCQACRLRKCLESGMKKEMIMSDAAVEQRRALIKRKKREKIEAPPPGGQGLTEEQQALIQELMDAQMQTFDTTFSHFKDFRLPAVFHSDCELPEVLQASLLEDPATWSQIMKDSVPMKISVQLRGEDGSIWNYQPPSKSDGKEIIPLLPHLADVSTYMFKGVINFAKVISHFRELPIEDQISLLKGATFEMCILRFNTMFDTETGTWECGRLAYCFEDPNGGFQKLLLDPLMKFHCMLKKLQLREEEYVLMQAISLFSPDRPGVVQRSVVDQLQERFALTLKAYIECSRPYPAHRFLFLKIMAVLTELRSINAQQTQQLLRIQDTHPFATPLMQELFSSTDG
# Sequence of Bile acid receptor (Homo sapiens) (Q96RI1 whole entry, looked up): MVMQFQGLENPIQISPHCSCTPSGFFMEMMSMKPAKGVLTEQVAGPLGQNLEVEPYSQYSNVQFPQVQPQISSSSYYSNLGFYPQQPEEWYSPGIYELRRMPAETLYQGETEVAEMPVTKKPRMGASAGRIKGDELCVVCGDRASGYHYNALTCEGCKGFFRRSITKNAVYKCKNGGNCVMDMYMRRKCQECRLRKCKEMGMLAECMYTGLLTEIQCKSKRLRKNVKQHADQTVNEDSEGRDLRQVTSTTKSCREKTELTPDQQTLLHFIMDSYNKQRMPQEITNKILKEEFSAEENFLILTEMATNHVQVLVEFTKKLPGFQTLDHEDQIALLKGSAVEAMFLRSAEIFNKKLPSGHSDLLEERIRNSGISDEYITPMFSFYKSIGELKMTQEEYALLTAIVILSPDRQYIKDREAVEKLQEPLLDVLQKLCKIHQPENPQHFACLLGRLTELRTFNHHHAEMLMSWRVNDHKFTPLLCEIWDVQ
# Sequence of Peroxisome proliferator-activated receptor delta (Homo sapiens) (Q03181 whole entry, looked up): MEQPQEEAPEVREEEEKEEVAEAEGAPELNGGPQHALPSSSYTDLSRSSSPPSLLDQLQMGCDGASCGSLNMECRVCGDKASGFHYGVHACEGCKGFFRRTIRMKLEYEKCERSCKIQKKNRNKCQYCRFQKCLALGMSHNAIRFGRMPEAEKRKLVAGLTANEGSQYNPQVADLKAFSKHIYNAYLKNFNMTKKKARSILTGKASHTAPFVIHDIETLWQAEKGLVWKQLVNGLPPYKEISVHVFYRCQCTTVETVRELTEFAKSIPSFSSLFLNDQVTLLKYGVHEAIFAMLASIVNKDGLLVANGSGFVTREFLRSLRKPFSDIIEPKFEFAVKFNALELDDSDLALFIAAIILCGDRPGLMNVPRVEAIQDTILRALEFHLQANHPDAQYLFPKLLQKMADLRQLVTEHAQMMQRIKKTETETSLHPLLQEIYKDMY
# Sequence of Vitamin D3 receptor (Homo sapiens) (P11473 whole entry, looked up): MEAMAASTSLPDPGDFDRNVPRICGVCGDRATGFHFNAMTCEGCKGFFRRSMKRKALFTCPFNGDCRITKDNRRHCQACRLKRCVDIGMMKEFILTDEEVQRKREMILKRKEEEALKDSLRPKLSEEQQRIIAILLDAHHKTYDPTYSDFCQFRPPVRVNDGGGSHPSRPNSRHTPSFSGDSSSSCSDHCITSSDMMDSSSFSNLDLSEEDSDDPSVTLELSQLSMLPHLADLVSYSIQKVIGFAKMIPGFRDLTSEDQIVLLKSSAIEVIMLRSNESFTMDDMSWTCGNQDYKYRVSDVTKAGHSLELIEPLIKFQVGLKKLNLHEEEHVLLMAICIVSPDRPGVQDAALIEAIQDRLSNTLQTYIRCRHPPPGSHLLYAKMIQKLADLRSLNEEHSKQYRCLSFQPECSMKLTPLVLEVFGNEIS
# Sequence of Thyroid hormone receptor beta (Homo sapiens) (P10828 whole entry, looked up): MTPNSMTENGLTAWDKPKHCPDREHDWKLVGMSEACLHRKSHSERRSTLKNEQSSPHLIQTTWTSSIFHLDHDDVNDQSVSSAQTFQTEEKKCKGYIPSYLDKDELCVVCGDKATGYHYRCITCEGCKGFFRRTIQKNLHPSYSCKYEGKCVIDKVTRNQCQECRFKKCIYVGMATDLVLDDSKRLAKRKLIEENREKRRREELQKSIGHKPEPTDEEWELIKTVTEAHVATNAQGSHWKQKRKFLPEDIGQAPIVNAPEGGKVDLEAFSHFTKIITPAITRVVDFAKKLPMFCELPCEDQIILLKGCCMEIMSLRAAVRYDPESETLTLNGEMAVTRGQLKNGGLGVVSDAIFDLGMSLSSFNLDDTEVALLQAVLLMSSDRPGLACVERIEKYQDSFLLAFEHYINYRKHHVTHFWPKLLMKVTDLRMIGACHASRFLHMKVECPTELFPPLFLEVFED
# Sequence of Retinoic acid receptor RXR-alpha (Homo sapiens) (P19793 whole entry, looked up): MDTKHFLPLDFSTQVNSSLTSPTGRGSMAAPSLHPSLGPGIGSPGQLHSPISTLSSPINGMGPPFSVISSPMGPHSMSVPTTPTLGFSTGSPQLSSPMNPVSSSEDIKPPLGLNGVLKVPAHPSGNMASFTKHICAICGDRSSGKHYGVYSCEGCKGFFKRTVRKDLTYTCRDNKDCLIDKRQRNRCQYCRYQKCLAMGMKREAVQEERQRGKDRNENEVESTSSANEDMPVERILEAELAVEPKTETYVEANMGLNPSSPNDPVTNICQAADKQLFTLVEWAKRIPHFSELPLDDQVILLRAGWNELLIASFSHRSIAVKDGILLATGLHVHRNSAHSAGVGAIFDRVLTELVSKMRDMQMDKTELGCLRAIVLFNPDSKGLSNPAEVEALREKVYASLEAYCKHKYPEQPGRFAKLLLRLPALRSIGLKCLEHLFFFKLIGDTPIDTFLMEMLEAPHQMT
# Sequence of Peroxisome proliferator-activated receptor alpha (Homo sapiens) (Q07869 whole entry, looked up, the tested form may be a part): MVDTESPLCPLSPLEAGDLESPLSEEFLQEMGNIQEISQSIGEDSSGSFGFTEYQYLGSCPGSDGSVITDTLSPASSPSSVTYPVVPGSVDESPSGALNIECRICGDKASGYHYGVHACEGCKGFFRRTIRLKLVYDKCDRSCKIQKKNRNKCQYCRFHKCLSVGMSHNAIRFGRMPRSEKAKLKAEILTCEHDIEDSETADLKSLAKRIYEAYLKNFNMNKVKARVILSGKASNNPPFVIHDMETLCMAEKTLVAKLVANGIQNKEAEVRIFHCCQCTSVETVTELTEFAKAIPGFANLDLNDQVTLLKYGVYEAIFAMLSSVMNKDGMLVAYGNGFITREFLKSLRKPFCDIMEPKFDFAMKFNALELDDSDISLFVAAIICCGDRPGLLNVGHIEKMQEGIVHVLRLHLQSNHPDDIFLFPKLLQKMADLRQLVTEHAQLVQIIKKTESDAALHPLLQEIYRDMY
# Sequence of Peroxisome proliferator-activated receptor gamma (Homo sapiens) (P37231 whole entry, looked up): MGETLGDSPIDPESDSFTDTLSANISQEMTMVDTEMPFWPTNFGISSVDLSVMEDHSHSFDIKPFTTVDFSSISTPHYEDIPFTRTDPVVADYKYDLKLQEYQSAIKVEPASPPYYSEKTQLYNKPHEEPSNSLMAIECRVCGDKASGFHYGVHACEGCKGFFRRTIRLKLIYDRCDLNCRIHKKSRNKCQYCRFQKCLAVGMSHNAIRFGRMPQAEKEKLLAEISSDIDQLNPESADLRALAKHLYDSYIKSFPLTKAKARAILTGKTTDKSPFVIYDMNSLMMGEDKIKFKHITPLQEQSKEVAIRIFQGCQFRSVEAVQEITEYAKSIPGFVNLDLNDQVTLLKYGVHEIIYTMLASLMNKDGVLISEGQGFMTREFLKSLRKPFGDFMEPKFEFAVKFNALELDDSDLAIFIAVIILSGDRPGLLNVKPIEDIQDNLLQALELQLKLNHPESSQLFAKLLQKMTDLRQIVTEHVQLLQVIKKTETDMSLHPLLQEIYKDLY
smiles,measurement,setting,value
CC(C)(C)c1ccc(O)c(C(C)(C)C)c1,activation,[1],3.24% (inactive)
CCN(Cc1c(F)cccc1Cl)c1c([N+](=O)[O-])cc(C(F)(F)F)cc1[N+](=O)[O-],activation,[1],8.75% (inactive)
CCCCCCCCCC[N+](C)(C)Cc1ccccc1,activation,[1],3.15% (inactive)
CO[Si](CCCNCCC[Si](OC)(OC)OC)(OC)OC,activation,[1],1.6% (inactive)
C=CC(C)(O)CC/C=C(\C)CCC=C(C)C (stereo not drawn),activation,[1],0.971% (inactive)
CC(C)(C)C(=O)C1C(=O)c2ccccc2C1=O,activation,[1],1.07% (inactive)
Cc1nc2ccc(Cl)cc2[nH]1,activation,[1],-1.36% (inactive)
FB(F)F,activation,[1],0.812% (inactive)
Cc1ccc(S(=O)(=O)NC2CCCCC2)cc1,activation,[1],0.615% (inactive)
O=C(O)C(c1ccc(Cl)cc1)c1ccc(Cl)cc1,activation,[1],-2.74% (inactive)
CCCCCCCCOc1ccc(C(=O)O)cc1,activation,[1],11.7% (inactive)
C=CCCCCCC,activation,[1],-0.782% (inactive)
CC1(C(=O)Nc2ccc(O)c(Cl)c2Cl)CCCCC1,Potency,[2],inactive
same,outcome,[3],inactive
same,max response,[4],11.8%
same,Potency,[5],inactive
same,Potency,[6],inactive
same,Potency,[7],inactive
same,outcome,[8],inactive
same,max response,[9],-10.8%
same,Potency,[10],inactive
same,Potency,[11],inactive
same,max response,[12],-23.6%
same,max response,[13],-4.55% (inactive)
same,activity change % (negative = inhibition),[14],15.7% (inactive)
same,activation,[15],0.119% (inactive)
same,activation,[16],0.744% (inactive)
same,activation,[17],0.158% (inactive)
same,max response,[18],3.06% (inactive)
same,max response,[19],4.3% (inactive)
same,max response,[20],-8.66% (inactive)
same,Potency,[21],inactive
same,max response,[22],1.26% (inactive)
c1ccc2c(c1)Cc1ccccc1-2,activation,[1],0.0131% (inactive)
CCCC[O][Al]([O]CCCC)[O]CCCC,activation,[1],1.48% (inactive)
O=C1c2ccccc2C(=O)C1(O)O,activation,[1],2.64% (inactive)
CC[C@H](C)C1O[C@]2(C=C[C@@H]1C)C[C@@H]1C[C@@H](C/C=C(\C)[C@@H](O[C@H]3C[C@H](OC)[C@@H](O[C@H]4C[C@H](OC)[C@H](NC(C)=O)[C@H](C)O4)[C@H](C)O3)[C@@H](C)/C=C/C=C3\CO[C@@H]4[C@H](O)C(C)=C[C@@H](C(=O)O1)[C@]34O)O2 (stereo partly drawn),activation,[1],6.91% (inactive)
CC(C)C[C@H](NC(=O)OCC1c2ccccc2-c2ccccc21)C(=O)O,activation,[1],-0.845% (inactive)

# Reference: PubChem BioAssay (NCATS)
